This is an account of results in PubChem BioAssay AID602399 (Sanford-Burnham Center for Chemical Genomics, 2012).

The whole screen tested about 360,000 compounds, of which about 2,800 (0.78%) were called active. Rule as the data show it: active = inhibition above about 26%; inactive = the rest. The sample as a whole holds a higher share of actives than the screen did.

For this assay, the system named is Nicotinate-nucleotide adenylyltransferase NadD (Staphylococcus aureus N315). Nature of the assay: S. aureus NadD enzyme activity blockers – biochemical, colorimetric, uHTS, primary screen (AID 602399). The conditions noted are these: purified NadD enzyme, colorimetric absorbance read-out; at 20 µM; active compounds read high.
On to `CC1=NN(c2cccc(Cl)c2)C(=O)C12CC(C)=C(C)CS2` (stereo not given), for which the inhibition – broadly, the change of the read-out against control, counted positive when it falls – was -3.46% (inactive).
The result for `COc1ccc2[nH]c(=O)c(CN(Cc3nnnn3CCc3ccccc3)CC3CCCO3)cc2c1` (stereo not given) reads 14.2% (inactive).
As for `COc1ccc(-c2nc3cnccn3c2NC(C)(C)CC(C)(C)C)cc1O`, the figure is -3.5% (inactive); as for `CCc1ccc(C(=O)OCC(=O)NCC(F)(F)F)cc1`, -0.578% (inactive).
As for `Cc1ccc(C(=O)N2CCCC(c3ccccc3)=N2)cc1`, the figure is -4.43% (inactive).
In the case of `CC1=NN(C(=O)CCc2ccccc2O)C(O)(C(F)(F)F)C1` (stereo not given), the inhibition is 17.6% (inactive).
For `CCc1ccc(OCC(=O)NCC(c2ccc(Cl)cc2)N2CCCCC2)cc1` (stereo not given), the inhibition was -9.2% (inactive).
As for `CN(C)c1nc(=Nc2cccc(Cl)c2)ss1`, the figure is 3.08% (inactive); as for `COc1ccc(NS(=O)(=O)c2cc(NC(=O)CC(=O)c3ccc([N+](=O)[O-])cc3)ccc2C)cc1`, 44.2% (active).
The result for `Cc1cc(N2C(=O)C(O)=C(C(=O)c3ccc(C)o3)C2c2ccc(OCc3ccccc3)cc2)no1` (stereo not given) reads 58.6% (active); that for `O=C(O)CCC(=O)NCc1ccc(C(=O)O)cc1`, -1.86% (inactive); that for `CCOc1ccc(CCN2C(=O)C(=O)N([C@@H](CC(C)C)CN3CCC[C@H]3CN3C(=O)C(=O)NC[C@@H]3Cc3ccccc3)C[C@@H]2CC(C)C)cc1`, 28.4% (inactive).
In the case of `CCC(=O)Nc1ccc2c(c1)nc(CCN1CCN(c3ccccn3)CC1)n2C`, the inhibition is -0.459% (inactive).
The result for `COC(=O)c1ccc(S(=O)(=O)N(CCO)Cc2ccccc2)n1C` reads -0.726% (inactive); that for `Clc1cccc(-c2nc3nc4ccccc4nc3n2Cc2ccco2)c1`, -0.737% (inactive); that for `Cc1ccc(NS(=O)(=O)c2ccc(N/N=C/c3ccccc3OCC(=O)O)c([N+](=O)[O-])c2)c(C)c1`, 37.4% (active).
As for `COc1ccc2sc(-c3ccc(S(C)(=O)=O)cc3)c(C#Cc3cncn3C)c2c1`, the figure is 0.758% (inactive).
As for `Cc1ccc2nsnc2c1S(=O)(=O)N1CCCC1C(=O)O` (stereo not given), the figure is -6.81% (inactive); as for `N#CCC(=O)Nc1ccc(C(=O)OCC(=O)Nc2sc3c(c2C#N)CCCC3)cc1`, 32.6% (active).
On to `CCOC(=O)N1CCC(Nc2c(NCCN3CCN(c4cccc(Cl)c4)CC3)c(=O)c2=O)CC1`, for which the inhibition was -3.05% (inactive).
On to `Cc1ccc(C2=NN(C(=O)COc3ncnc4ccccc34)C(c3ccco3)C2)cc1` (stereo not given), for which the inhibition is 0.743% (inactive).
As for `Cc1ccc(C(=O)NN(CCC#N)C2=NS(=O)(=O)c3ccccc32)cc1`, the inhibition was 2.03% (inactive).
As for `O=C(CSc1nc2ccc(Nc3nc(N4CCOCC4)nc(N4CCOCC4)n3)cc2s1)NCc1ccco1`, the figure is 8.01% (inactive).
The result for `O=C(COC(=O)/C=C/c1cccc(Cl)c1)NCCc1ccccc1` reads -11.9% (inactive); that for `Cc1ccc(Cn2cc(CN3CC(N4CCN(C)CC4)CS3(=O)=O)nn2)cc1` (stereo not given), -10.5% (inactive).
Take `COC(=O)c1cn(C)c2ccc(S(=O)(=O)N3CC(C)CC(C)C3)cc2c1=O` (stereo not given): the inhibition was 0.79% (inactive).
As for `Cc1noc(C)c1S(=O)(=O)N(C)C[C@H]1Oc2ccc(NC(=O)C3CC3)cc2C(=O)N([C@H](C)CO)C[C@@H]1C`, the figure is 4.79% (inactive).
As for `N#CNC1=NCN(CCc2ccccc2)CN1`, the figure is 3.37% (inactive); as for `O=C(O)CCN(Cc1ccccc1)S(=O)(=O)c1c(Cl)cccc1Cl`, -4.97% (inactive).
The result for `CCOC(=O)C1=CCC(c2ccc(F)cc2)N(S(=O)(=O)c2ccc(C)cc2)C1` (stereo not given) reads -6.49% (inactive); that for `CC(Oc1cccc(Cl)c1)C(=O)NC1CC(C)(C)NC(C)(C)C1` (stereo not given), -1.75% (inactive); that for `Nc1nonc1-n1nnc(C(=O)N/N=C/c2cc(Br)ccc2O)c1CSC1=NCCS1`, 37.3% (active).
Turning to `COc1ccc(S(=O)(=O)N/N=C\c2ccc(OC)c(COc3ccc(C)cc3[N+](=O)[O-])c2)cc1`, the inhibition was 18.5% (inactive).
As for `CCOc1ccc2nc(C(=O)N3CCCC(C)C3)sc2c1` (stereo not given), the figure is -8.67% (inactive); as for `Cn1cncc1C#Cc1c(-c2ccsc2)sc2ccccc12`, 30% (active); as for `CCNc1nc(N)nc(Oc2ccc(OCC)nn2)n1`, -1.59% (inactive).
The result for `O=C1CCCN2N=C(SCC(=O)Nc3ccc(Br)cc3)SC2=N1` reads 0% (inactive); that for `Cc1nn(CC(=O)Nc2ccc3c(c2)nc(CN2CCCCC2)n3C)c(=O)c2ccccc12`, -0.187% (inactive).
Turning to `Cc1ccc(-c2csc(N3CCN(c4cc5c(cc4Cl)nc(-c4ccncc4)n5CCOCCO)CC3)n2)cc1`, the inhibition is -0.493% (inactive).
As for `O=C1Nc2cc(Cl)c(Cl)cc2N(O)N1c1cc(Cl)cc(Cl)c1`, the figure is -1.38% (inactive); as for `COc1ccc(NC(=O)COc2ccc(C(=O)c3ccc(F)cc3)cc2)cc1S(N)(=O)=O`, 7.92% (inactive); as for `Cc1cc(Cl)ccc1NNC(=O)c1snnc1C`, 1.86% (inactive).
The result for `COc1ccc(-n2c(SCC(=O)Nc3sc4c(c3C#N)CCCC4)nnc2-c2ccc(O)cc2)cc1` reads 33.1% (active); that for `CN(C)CCN1CCN(c2cc(-c3cccc(Cl)c3)nc3ccnn23)CC1`, -0.61% (inactive); that for `CC(C)(C)c1ccc(C(=O)N2CCC(C(=O)N3CCCCC3)CC2)cc1`, -0.861% (inactive).
The result for `CC(C)[C@@H]1NC(=O)c2cc([N+](=O)[O-])cc(I)c2NCCC[C@@H](C(=O)NC(CC(=O)O)C(N)=O)NC(=O)[C@H](CO)NC1=O` (stereo not given in full) reads -2.22% (inactive).
`Cc1nc(N)nc(Cl)c1CCC1OCCO1`: the inhibition is -2.19% (inactive).
As for `CCCn1c(C)cc(-c2csc(NC(=O)CCc3nc4ccccc4c(=O)[nH]3)n2)c1C`, the figure is 47.6% (active).
The result for `COc1cccc(OCc2cc(/C=N/NC(=O)c3nc(Cl)c(Cl)c(N)c3Cl)ccc2OC)c1` reads 45.5% (active); that for `CC(=O)Nc1ccc(NC(=O)C(C)n2c3ccccc3c3nc(=O)cc(C)n32)cc1` (stereo not given), 1.71% (inactive).
The result for `COc1ccc(-c2nn(-c3ccccc3)cc2/C=N/Nc2ccccn2)cc1OC` reads 30.9% (active).
`CCOC(=O)C(Sc1ncc(C#N)c(N)n1)C(C)C` (stereo not given): the inhibition is 2.12% (inactive).
As for `CCOC(=O)c1cccc(NC(=O)CCc2nnc3ccc(N4CCOCC4)nn23)c1`, the figure is -5.9% (inactive); as for `Cc1cc(C)c2nc(-c3cccnc3)cc(C(=O)Nc3ccc(S(=O)(=O)Nc4onc(C)c4C)cc3)c2c1`, 42.3% (active); as for `O=C(O)c1ccc(NN=CC2=C(N3CCOCC3)/C(=C/c3ccccc3)CC2)cc1`, 19.5% (inactive).
The result for `CC(=O)Nc1ccc(S(=O)(=O)NC2(C(F)(F)F)C(=O)NC(C)=C2C#N)cc1` (stereo not given) reads -2.54% (inactive).
The result for `CCOCCCNC(=O)Cc1cc(=O)[nH]c(=O)[nH]1` reads 4.88% (inactive); that for `COCCNC(=O)CN(Cc1ccco1)C(=O)CCC(=O)Nc1nccs1`, -5.06% (inactive).
Regarding `Cc1ccc(NC(=O)CN(C)S(=O)(=O)c2cnc[nH]2)cc1C`, the inhibition is -2.1% (inactive).
As for `CNC[C@H]1Oc2c(NC(=O)C3CCCCC3)cccc2C(=O)N([C@H](C)CO)C[C@@H]1C`, the figure is 0.223% (inactive); as for `COc1ccc(C(=O)OCC(=O)c2ccc(C)c(S(=O)(=O)N3CCOCC3)c2)cc1OC`, -14% (inactive); as for `COc1ccc(S(=O)(=O)N2CCC(C(=O)OCC(=O)c3ccccc3)CC2)cc1[N+](=O)[O-]`, -4.05% (inactive).
As for `CCOC(=O)c1c(NC(=O)NC(C)(C)C)sc2c1CCN(C)C2`, the figure is 0.728% (inactive); as for `Cc1ccc(C(=O)N/C(=C/c2ccco2)C(=O)NCCc2c[nH]c3ccccc23)cc1C`, 2.77% (inactive); as for `COc1ccc(CC(=O)Nc2c3c(nn2-c2cccc(Cl)c2)CS(=O)C3)cc1` (stereo not given), 5.19% (inactive).
The result for `CC(C)(C)C1C/C(=C/c2ccco2)C(=O)/C(=C/c2ccco2)C1` (stereo not given) reads 41.6% (active).
`CC1CN(S(=O)(=O)c2ccc(C(=O)NN3CCN(C)CC3)cc2)CC(C)O1` (stereo not given): the inhibition was -3.52% (inactive).
The result for `COc1cccc(/C=C/c2ccc3ccccc3n2)c1OC(C)=O` reads -5.51% (inactive).
In the case of `C#CCOCCOCCOCCNc1nc(N2CCN(C(=O)C([C@@H](C)O)n3cc([C@@H](N)CCCCN)nn3)CC2)nc(N2CCN(C(=O)[C@H](CCCCN)n3cc(CN)nn3)CC2)n1` (stereo not given in full), the inhibition was -6.21% (inactive).
As to `O=C(CNC(=O)c1cccs1)N/N=C/c1cccc(Br)c1`, the inhibition is -5.24% (inactive).
As for `Cn1cccc1Cc1nnc(SCC(=O)NCc2ccc3c(c2)OCO3)n1CCc1ccccc1`, the figure is 7.11% (inactive).
As for `N#Cc1c(NC(=O)CCCl)sc2c1CCCCC2`, the figure is -2.84% (inactive); as for `COc1cccc2sc(NNC(=O)c3nc4ccccc4s3)nc12`, 36.6% (active); as for `C=CCOc1ccccc1NC(=O)CN1C(=O)CNC1=O`, -2.12% (inactive).
Turning to `CC(=O)C1=C(C)NC(C)=C(C(C)=O)C1c1cn(-c2ccccc2)nc1-c1cccs1`, the inhibition is 11.6% (inactive).
For the compound `COc1ccc(C(C#N)(CC(=O)O)c2cnccn2)cc1OC` (stereo not given), the inhibition was -3.22% (inactive).
As for `Cc1ccc(-c2cc(C(=O)N/N=C/C=C/c3ccco3)c3ccccc3n2)cc1C`, the figure is 53% (active).
The result for `CCc1nc2oc3ccccc3c(=O)c2c(=O)n1Cc1ccc(OC)cc1` reads 2.99% (inactive).
As for `C#CCOCCOCCOCCNc1nc(N2CCOCC2)nc(N2CCN(C(=O)[C@H](Cc3ccc(O)cc3)n3cc(CCO)nn3)CC2)n1`, the inhibition is -4.41% (inactive).
The result for `COc1ccc(C(=O)/C=C/c2ccc(-c3ccccc3)cc2)cc1CSCC(=O)O` reads 42.8% (active).
